# Measured values: doi:10.1101/2025.02.07.636106
# Columns and labels:
# Assay in all cases: cross-linking mass spectrometry
# [1] = target: CHMP4B (UniProt Q9H444)
# [2] = target: BLOC1S2 (UniProt Q6QNY1); details: DSSO
# [3] = target: ATP6V1F (UniProt Q16864); details: DHSO
# [4] = target: CLTC (UniProt Q00610); details: DSSO
# [5] = target: EPS15L1 (UniProt Q9UBC2); details: DMTMM
# [6] = target: CCDC93 (UniProt Q567U6); details: DSSO
# [7] = target: CNTNAP1 (UniProt P78357); details: DSSO
# [8] = target: TMX3 (UniProt Q96JJ7); details: DSSO
# [9] = target: ATP6V1H (UniProt Q9UI12); details: DMTMM
# [10] = target: CCDC40 (UniProt Q4G0X9); details: DMTMM
# [11] = target: CEP126 (UniProt Q9P2H0); details: DSSO
# [12] = target: MYH11 (UniProt P35749); details: DSSO
# [13] = target: PRPF8 (UniProt Q6P2Q9); details: DMTMM
# [14] = target: SNU13 (UniProt P55769); details: DSSO
# [15] = target: USP39 (UniProt Q53GS9); details: DSSO
# [16] = target: CCT2 (UniProt P78371); details: DSSO
# [17] = target: CCT8 (UniProt P50990); details: DSSO
# [18] = target: CHP1 (UniProt Q99653); details: DSSO
# [19] = target: CDC5L (UniProt Q99459); details: DSSO
# [20] = target: CENPI (UniProt Q92674); details: DSSO
# [21] = target: CNPY2 (UniProt Q9Y2B0); details: DSSO
# [22] = target: CHD4 (UniProt Q14839); details: DMTMM
# [23] = target: FGFR3 (UniProt P22607); details: DSSO
# [24] = target: GATAD2A (UniProt Q86YP4); details: DSSO
# [25] = target: HDAC2 (UniProt Q92769); details: DMTMM
# [26] = target: MBD2 (UniProt Q9UBB5); details: DSSO
# [27] = target: MTA1 (UniProt Q13330); details: DSSO
# [28] = target: RBBP4 (UniProt Q09028); details: DHSO
# [29] = target: RBBP7 (UniProt Q16576); details: DHSO
# [30] = target: CPVL (UniProt Q9H3G5); details: DSSO
# [31] = target: LIPA (UniProt P38571); details: DMTMM
# [32] = target: PHF5A (UniProt Q7RTV0); details: DSSO
# [33] = target: SF3B6 (UniProt Q9Y3B4); details: DSSO
# Sequence of SF3B6 (Q9Y3B4 whole entry): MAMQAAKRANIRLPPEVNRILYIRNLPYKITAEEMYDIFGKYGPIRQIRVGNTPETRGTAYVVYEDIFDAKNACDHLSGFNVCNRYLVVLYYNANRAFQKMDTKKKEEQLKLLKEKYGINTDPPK
# [34] = target: CRCP (UniProt O75575); details: DSSO
# [35] = target: POLR2H (UniProt P52434); details: DSSO
# [36] = target: POLR3K (UniProt Q9Y2Y1); details: DSSO
# [37] = target: CWC15 (UniProt Q9P013); details: DSSO
# [38] = target: DCTN2 (UniProt Q13561); details: DSSO
# [39] = target: DDX23 (UniProt Q9BUQ8)
# Sequence of DDX23 (Q9BUQ8 whole entry): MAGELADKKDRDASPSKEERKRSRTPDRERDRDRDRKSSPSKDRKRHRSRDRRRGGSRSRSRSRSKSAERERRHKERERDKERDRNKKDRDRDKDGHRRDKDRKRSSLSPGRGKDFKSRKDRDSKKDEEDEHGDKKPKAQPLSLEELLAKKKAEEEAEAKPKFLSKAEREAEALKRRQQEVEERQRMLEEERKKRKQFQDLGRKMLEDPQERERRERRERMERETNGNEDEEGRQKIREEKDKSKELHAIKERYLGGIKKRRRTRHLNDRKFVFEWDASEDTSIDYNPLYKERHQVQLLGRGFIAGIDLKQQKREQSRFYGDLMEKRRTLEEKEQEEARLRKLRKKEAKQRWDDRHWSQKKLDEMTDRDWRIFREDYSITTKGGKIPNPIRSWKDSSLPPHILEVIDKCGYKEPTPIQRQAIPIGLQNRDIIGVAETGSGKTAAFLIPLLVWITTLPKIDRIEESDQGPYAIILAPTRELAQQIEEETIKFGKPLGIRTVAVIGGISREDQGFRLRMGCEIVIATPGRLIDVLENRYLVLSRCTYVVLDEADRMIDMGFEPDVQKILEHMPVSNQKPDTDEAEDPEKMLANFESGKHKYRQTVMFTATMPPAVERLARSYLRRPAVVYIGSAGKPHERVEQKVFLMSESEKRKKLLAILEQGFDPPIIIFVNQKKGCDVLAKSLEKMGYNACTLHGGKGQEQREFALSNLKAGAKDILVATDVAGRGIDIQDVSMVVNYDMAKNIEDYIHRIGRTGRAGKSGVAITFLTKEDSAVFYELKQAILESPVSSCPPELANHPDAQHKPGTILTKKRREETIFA
# [40] = target: DEF8 (UniProt Q6ZN54); details: DSSO
# [41] = target: DHCR7 (UniProt Q9UBM7); details: DSSO
# [42] = target: LCLAT1 (UniProt Q6UWP7); details: DSSO
# [43] = target: RPN1 (UniProt P04843); details: DSSO
# [44] = target: DNAAF1 (UniProt Q8NEP3); details: DMTMM
# [45] = target: DYNC1I2 (UniProt Q13409); details: DMTMM
# Sequence of SF3B1, O75533 (O75533 whole entry): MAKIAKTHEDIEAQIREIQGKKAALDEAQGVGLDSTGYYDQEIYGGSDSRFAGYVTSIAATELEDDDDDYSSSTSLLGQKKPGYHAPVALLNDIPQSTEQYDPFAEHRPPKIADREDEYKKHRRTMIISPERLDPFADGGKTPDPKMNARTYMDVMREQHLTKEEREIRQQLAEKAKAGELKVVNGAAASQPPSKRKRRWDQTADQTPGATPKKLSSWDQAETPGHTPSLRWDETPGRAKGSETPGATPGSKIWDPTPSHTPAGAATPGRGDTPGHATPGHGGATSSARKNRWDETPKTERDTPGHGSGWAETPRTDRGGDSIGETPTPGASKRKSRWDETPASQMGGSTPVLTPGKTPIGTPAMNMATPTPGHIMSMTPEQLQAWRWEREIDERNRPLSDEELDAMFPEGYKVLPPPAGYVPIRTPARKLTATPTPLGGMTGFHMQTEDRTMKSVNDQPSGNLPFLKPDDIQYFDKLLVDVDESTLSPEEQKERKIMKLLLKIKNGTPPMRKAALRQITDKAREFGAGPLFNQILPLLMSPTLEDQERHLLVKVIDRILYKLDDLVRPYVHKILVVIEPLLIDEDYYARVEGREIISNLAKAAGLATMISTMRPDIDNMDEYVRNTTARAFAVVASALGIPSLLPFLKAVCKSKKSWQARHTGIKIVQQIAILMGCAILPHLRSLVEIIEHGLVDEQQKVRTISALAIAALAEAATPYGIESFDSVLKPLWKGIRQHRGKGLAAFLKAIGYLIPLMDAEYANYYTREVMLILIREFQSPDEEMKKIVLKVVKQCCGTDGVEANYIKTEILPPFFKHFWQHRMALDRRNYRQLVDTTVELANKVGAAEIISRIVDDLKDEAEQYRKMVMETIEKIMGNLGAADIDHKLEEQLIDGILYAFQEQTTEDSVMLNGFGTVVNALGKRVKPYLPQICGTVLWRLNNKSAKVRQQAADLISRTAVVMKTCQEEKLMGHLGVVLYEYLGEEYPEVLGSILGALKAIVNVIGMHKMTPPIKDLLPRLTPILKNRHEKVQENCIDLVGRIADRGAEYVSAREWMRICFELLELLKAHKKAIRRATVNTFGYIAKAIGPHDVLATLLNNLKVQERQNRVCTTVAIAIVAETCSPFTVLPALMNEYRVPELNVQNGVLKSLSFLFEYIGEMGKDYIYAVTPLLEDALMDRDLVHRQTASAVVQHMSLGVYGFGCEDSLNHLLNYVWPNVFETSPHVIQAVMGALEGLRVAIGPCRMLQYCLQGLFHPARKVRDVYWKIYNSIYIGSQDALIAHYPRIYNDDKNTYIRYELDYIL
# Sequence of PGRMC1, O00264 (O00264 whole entry): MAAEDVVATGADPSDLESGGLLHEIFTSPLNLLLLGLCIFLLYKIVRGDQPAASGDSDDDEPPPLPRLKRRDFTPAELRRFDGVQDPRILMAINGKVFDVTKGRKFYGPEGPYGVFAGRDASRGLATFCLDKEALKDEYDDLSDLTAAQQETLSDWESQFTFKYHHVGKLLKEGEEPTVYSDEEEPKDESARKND
# Sequence of MTA2, O94776 (O94776 whole entry): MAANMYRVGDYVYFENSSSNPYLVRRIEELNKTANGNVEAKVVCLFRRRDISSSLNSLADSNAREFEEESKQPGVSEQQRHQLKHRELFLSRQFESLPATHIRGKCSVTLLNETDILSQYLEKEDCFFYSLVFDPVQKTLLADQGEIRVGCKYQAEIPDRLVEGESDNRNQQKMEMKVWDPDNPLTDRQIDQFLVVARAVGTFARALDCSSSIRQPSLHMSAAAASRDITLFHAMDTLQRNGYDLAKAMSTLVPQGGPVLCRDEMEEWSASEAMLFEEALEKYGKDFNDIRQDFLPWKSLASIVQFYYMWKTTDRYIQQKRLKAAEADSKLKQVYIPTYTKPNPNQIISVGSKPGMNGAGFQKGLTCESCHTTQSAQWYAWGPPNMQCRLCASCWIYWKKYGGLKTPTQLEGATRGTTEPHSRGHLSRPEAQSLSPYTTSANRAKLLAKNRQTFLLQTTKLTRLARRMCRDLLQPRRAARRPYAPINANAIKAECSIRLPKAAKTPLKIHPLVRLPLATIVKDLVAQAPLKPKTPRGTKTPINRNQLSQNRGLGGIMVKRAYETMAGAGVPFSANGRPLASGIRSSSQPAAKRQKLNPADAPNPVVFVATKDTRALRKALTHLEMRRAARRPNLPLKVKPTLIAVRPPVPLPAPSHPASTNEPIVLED
# Sequence of PRPF6, O94906 (O94906 whole entry): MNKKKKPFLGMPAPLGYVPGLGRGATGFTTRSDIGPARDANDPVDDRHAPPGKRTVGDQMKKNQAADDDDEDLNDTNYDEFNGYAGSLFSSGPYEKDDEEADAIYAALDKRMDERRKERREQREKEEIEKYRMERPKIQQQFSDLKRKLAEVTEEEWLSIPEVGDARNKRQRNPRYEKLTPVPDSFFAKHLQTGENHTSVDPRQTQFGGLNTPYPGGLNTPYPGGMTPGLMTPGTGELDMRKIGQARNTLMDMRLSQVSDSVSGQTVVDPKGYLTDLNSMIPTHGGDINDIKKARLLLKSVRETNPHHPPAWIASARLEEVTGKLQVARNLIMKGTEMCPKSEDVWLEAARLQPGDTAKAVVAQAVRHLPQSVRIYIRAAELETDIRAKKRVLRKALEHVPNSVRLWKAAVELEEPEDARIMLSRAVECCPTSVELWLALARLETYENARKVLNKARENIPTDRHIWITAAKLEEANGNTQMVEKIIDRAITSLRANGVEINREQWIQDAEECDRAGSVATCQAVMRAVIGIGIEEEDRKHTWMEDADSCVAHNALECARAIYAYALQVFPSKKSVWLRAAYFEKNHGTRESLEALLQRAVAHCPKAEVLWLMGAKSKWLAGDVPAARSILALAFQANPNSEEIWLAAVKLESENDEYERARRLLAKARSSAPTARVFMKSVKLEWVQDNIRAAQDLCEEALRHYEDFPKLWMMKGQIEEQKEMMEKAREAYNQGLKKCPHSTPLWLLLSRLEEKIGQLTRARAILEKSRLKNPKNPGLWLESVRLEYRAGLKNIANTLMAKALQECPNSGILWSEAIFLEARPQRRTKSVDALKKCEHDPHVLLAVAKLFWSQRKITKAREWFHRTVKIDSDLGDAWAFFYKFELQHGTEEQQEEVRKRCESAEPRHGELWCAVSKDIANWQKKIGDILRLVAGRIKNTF
# Sequence of TCP1, P17987 (P17987 whole entry): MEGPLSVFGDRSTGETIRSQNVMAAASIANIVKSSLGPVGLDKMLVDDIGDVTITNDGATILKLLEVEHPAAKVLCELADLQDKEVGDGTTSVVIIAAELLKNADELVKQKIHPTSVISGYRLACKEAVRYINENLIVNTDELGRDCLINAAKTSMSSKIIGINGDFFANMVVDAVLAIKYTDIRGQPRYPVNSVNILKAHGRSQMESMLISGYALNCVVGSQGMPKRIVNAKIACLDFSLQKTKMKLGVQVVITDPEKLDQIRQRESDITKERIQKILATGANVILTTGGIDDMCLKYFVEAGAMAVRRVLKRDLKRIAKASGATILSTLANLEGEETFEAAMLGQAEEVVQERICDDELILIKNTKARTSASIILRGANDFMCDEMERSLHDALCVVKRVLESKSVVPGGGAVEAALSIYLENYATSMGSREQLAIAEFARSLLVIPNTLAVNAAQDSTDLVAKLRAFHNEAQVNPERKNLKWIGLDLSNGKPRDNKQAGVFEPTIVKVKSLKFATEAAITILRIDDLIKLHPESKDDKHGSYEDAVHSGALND
# Sequence of CTSD, P07339 (P07339 whole entry): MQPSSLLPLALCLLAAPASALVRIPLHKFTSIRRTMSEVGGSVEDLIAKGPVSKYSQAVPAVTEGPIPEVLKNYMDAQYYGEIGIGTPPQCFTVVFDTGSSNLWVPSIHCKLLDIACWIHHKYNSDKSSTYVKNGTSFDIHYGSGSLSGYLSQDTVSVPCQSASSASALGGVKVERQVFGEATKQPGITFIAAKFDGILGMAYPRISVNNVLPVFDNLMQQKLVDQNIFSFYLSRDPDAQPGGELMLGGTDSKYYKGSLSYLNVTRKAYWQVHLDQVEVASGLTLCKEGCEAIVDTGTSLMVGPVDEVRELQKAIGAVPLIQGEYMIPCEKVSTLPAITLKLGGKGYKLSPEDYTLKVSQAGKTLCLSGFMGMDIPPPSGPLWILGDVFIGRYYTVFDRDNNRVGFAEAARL
substance,measurement,setting,value
"XPA, P23025",cross-linked residues,[1]; DMTMM,K217 - E48
"SNAPIN, O95295",cross-linked residues,[2],K73 - K92
"ATP6V1A, P38606",cross-linked residues,[3],D562 - E49
"AP2A1, O95782",cross-linked residues,[4],K403 - K189
same,cross-linked residues,[5],K880 - E706
"RPL7A, P62424",cross-linked residues,[6],K245 - K625
"CANX, P27824",cross-linked residues,[7],K227 - K489
same,cross-linked residues,[8],K210 - K267
"ATP6V1G1, O75348",cross-linked residues,[9],K21 - D11
"PTPRF, P10586",cross-linked residues,[10],E195 - K1058
"PRPF6, O94906",cross-linked residues,[11],K137 - K501
same,cross-linked residues,[12],K137 - K1842
same,cross-linked residues,[13],E100 - K480
same,cross-linked residues,[14],K775 - K113
same,cross-linked residues,[15],K137 - K459
"TCP1, P17987",cross-linked residues,[16],K126 - K46
same,cross-linked residues,[17],K494 - K466
"GPAT4, Q86UL3",cross-linked residues,[18],K426 - K40
"BCAS2, O75934",cross-linked residues,[19],K177 - K771
"PDCD6IP, Q8WUM4",cross-linked residues,[20],K285 - K618
same,cross-linked residues,[1]; DSSO,K215 - K207
"HSP90B1, P14625",cross-linked residues,[21],K161 - K49
"MTA2, O94776",cross-linked residues,[22],D143 - K290
same,cross-linked residues,[23],K41 - K205
same,cross-linked residues,[24],K559 - K204
same,cross-linked residues,[25],D182 - K11
same,cross-linked residues,[26],K41 - K167
same,cross-linked residues,[27],K539 - K527
same,cross-linked residues,[28],D600 - E14
same,cross-linked residues,[29],D600 - E103
"CTSD, P07339",cross-linked residues,[30],K127 - K423
same,cross-linked residues,[31],D238 - K304
"SF3B1, O75533",cross-linked residues,[30],K163 - K423
same,cross-linked residues,[32],K554 - K13
same,cross-linked residues,[33],K214 - K7
"POLR3A, O14802",cross-linked residues,[34],K398 - K34
same,cross-linked residues,[35],K590 - K146
same,cross-linked residues,[36],K1224 - K96
"PLRG1, O43660",cross-linked residues,[37],K363 - K18
"SNW1, Q13573",cross-linked residues,[37],K153 - K18
"ACTR1A, P61163",cross-linked residues,[38],K361 - K119
"EFTUD2, Q15029",cross-linked residues,[39]; DMTMM,D860 - K196
same,cross-linked residues,[39]; DSSO,K244 - K196
"SNRNP200, O75643",cross-linked residues,[39]; DSSO,K14 - K251
"WDR45B, Q5MNZ6",cross-linked residues,[40],K42 - K180
"SACM1L, Q9NTJ5",cross-linked residues,[41],K10 - K13
"PGRMC1, O00264",cross-linked residues,[41],K102 - K13
same,cross-linked residues,[42],K105 - K221
same,cross-linked residues,[43],K105 - K524
"MSL1, Q68DK7",cross-linked residues,[44],K509 - E532
"DYNLL1, P63167",cross-linked residues,[45],K36 - E159
